D2 PAM-1: positive allosteric modulators of human D2 dopamine receptor; P14416; HEK293 T-REx D2, calcium flux, EC20 dopamine potentiation; potentiation, % at 10 µM; 340,000 tested, 0.34% active; AID 485347;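 active means potentiation over 3 SD above the plate norm, cut at about 30% in these data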; further: 0% is about no effect
Target sequence (P14416 whole entry, looked up): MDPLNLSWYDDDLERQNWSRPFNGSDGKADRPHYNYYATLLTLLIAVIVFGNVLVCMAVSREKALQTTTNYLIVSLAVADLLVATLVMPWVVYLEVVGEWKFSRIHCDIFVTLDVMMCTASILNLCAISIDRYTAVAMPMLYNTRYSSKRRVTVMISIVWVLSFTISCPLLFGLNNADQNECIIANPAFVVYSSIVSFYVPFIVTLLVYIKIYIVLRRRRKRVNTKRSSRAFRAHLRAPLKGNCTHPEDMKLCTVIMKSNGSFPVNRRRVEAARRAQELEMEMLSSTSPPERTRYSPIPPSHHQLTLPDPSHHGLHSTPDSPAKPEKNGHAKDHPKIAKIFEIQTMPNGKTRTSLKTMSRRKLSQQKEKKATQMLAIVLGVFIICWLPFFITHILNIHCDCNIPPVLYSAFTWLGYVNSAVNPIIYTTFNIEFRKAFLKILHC
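Potentiation of an EC20 dopamine calcium response is measured in a force-coupled, tetracycline-inducible Hek293 Trex D2 line. Compound-only kinetic reads over 180 s flag agonists before dopamine addition.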
D2 ag-1: activates the human D2 dopamine receptor. 340,000 tested, 0.53% active. P14416. HEK293 T-REx D2 cells, calcium flux agonist mode. activation, % at 2 µM;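 active means activation over 3 SD above normal in the single-dose calcium agonist read, cut at about 30% in these data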; further: 0% is about no effect
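In this primary screen, compounds producing a positive calcium signal within 180 s of addition to tetracycline-induced, force-coupled HEK293 Trex D2 cells are flagged; cells are dye-loaded with a no-wash calcium kit beforehand.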
D2 ag-2: human D2 receptor agonism in beta-arrestin assay. 360,000 tested, 0.084% active. activation, % (concentration not given with the values). AID 624465. DiscoveRx PathHunter D2 beta-arrestin, luminescence, 90 min; 100% = 57 uM dopamine signal. P14416; in the data active means activation above about 40%
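DiscoveRx PathHunter D2 beta-arrestin cells (2,100/well) attached overnight, then compound-stimulated 90 min at 37 C in HBSS/10 mM HEPES/0.1% Tween-20 buffer; beta-galactosidase complementation read by luminescence after 1 h at ambient temperature. Dopamine 57 uM final (EC100) as control.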
D2 PAM-2: human D2 receptor positive allosteric modulation; P14416; AID 624464; 360,000 tested, 0.23% active; DiscoveRx D2 beta-arrestin cells, luminescence, 90 min; 100% = 57 uM dopamine signal; potentiation, % (test concentration not listed); in the data active means potentiation above about 50%
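PathHunter D2 cells, attached overnight at 37 deg C, received compound in DMSO plus dopamine at EC20 (50 nM final) for 90 min at 37 deg C. Beta-arrestin recruitment was read as luminescence after 1 h with detection reagent at ambient temperature.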
D2 antagonist: D2 dopamine receptor (human) antagonism; HEK293 TREx D2 cells, calcium flux, dopamine EC80; inhibition, % at 10 µM; 340,000 tested, 2% active; AID 485344; in the data active means inhibition above about 30%; inactive means below that, where a call was filed; further: 0% is about no effect
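Tetracycline-induced HEK293 TREx cells expressing D2 receptor forced-coupled to calcium signalling, loaded with no-wash calcium dye. Compounds added and calcium flux read 180 s, then dopamine added at EC80 and read a further 180 s.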
An asterisk follows results filed as active; ? = inconclusive; nt = no result shown. The list is not random: actives were taken first. Their share in the collection is about 2.4%.

SMILES | D2 PAM-1 | D2 ag-1 | D2 ag-2 | D2 PAM-2 | D2 antagonist
CCN1CCN(CC(=O)Nc2ccc(Cl)c(S(=O)(=O)N(C)C)c2)CC1 | 1.0 | -0.9 | -4.5 | -17.6 | 4.8
COCc1cc(C)nc2sc(C(=O)Nc3ccc(OC(F)(F)F)cc3)c(N)c12 | 4.7 | 0.6 | nt | nt | nt
COC(=O)c1ccc2c(c1O)C(=O)c1ccccc1C2=O | -0.5 | 1.5 | 14.3 | 107.1* | 9.5
COc1ccc(N(CC(=O)Nc2cccnc2)S(=O)(=O)c2ccccc2)cc1Cl | -21.2 | 0.3 | -0.7 | -7.6 | 31.1*
CC1CCN(CCOCCOc2ccc(Cl)cc2Br)CC1 | -20.9 | 0.0 | -2.0 | -30.5 | 68.6*
Cc1cc(Br)ccc1OCCCCN1CCC(C)CC1 | -12.6 | 0.6 | -3.1 | -36.9 | 35.1*
CN(CCc1ccccn1)C1CCCN(S(=O)(=O)c2ccccc2)C1 (stereo unspecified) | -3.1 | -0.5 | -1.6 | -28.6 | -8.1
Cc1c(C(=O)N2CCC(C)CC2)c(S(=O)(=O)Nc2cccc(C(F)(F)F)c2)c(C)n1C | -2.1 | -3.1 | nt | nt | nt
Cc1ccc(C(=O)NC(=S)N2CCN(c3ccc([N+](=O)[O-])cc3)CC2)cc1 | 5.6 | 0.0 | 2.8 | -16.0 | 6.9
CC(=O)N1c2ccc(S(=O)(=O)N3CCN(c4ccc(C)cc4C)CC3)cc2CC1C (stereo unspecified) | -2.6 | -1.0 | nt | nt | nt
CC(C)(O[C@@H]1O[C@H](CO)[C@@H](O)[C@H](O)[C@H]1O)[C@H]1Cc2cc3ccc(=O)oc3cc2O1 | -7.3 | 1.5 | -3.9 | -4.9 | -10.1
Brc1ccc(-c2noc(COc3ccc4c(c3)CCC4)n2)o1 | -5.0 | 0.5 | 3.7 | -1.2 | 42.7*
Cc1ccc(C)c(NC(=S)/C(=C(\[O-])c2ccc(OC(F)F)cc2)[n+]2ccccc2)c1 | 10.7 | 0.6 | -4.1 | -3.6 | 30.5*
COc1cc2[nH]c(C(=O)Nc3ccc(F)cc3)cc2c(OC)c1OC | -20.0 | -0.5 | nt | nt | 89.0*
CCNC(=S)N/N=C/c1cccc(OCc2c(F)cccc2Cl)c1 | 0.5 | -0.6 | -1.6 | -3.1 | -21.2
c1ccc(OCCCCN2CCCCC2)cc1 | -14.3 | 0.8 | -1.6 | -12.2 | 0.5
O=C(c1ccccc1O)N1N=C(C(F)(F)F)CC1(O)c1ccc([N+](=O)[O-])cc1 (stereo unspecified) | -7.0 | 0.9 | -7.2 | -12.6 | -5.9
CCOc1ccc(C(=O)N2CCN(C(=O)c3ccco3)CC2)cc1OCC | 5.8 | 0.3 | 1.7 | 9.3 | -2.6
Cc1cc2cc(CCNS(=O)(=O)c3ccc(F)cc3)c(=O)[nH]c2cc1C | 13.6 | 0.6 | -3.4 | -9.5 | 9.9
Nc1ccc(S(=O)(=O)c2ccc(N3CCOCC3)c(N)c2)cc1 | nt | nt | -8.2 | -14.8 | nt
CCCC(=O)Nc1ccc2oc(-c3cccnc3)nc2c1 | 13.2 | -0.8 | -2.5 | ? | 31.9*
CCC(C)(C)NC(=O)CN(C(=O)CCC(=O)Nc1nccs1)c1ccccc1C | -3.0 | -0.1 | -2.0 | -11.1 | 39.0*
CC(=O)C[C@H](O)CC(=O)[C@@H]1OC(=O)CCCCCCCCc2ccccc21 | nt | nt | 0.4 | 1.8 | nt
CCOc1cccc(OCCOCCN(C)Cc2ccccc2)c1 | -37.8 | 0.1 | -3.3 | -30.4 | 30.4*
S=c1[nH]nc(-c2ccc(Br)o2)n1Cc1ccccc1 | 34.7* | -0.8 | 1.5 | -10.5 | -12.7
SMILES | D2 PAM-1 | D2 ag-1 | D2 ag-2 | D2 PAM-2 | D2 antagonist
O=C(Nc1ccc(O)c2c(=O)cc(-c3ccccc3Cl)oc12)c1cccc(Cl)c1 | 1.5 | 0.1 | -2.7 | -7.7 | 23.5
O=C(CCN1CCN(C/C=C/c2ccccc2)CC1)Nc1ccccc1F | -2.0 | 3.5 | 2.6 | -15.2 | -15.1
Cc1ccccc1OCCCCCNCCO | -6.8 | 0.0 | 0.0 | -8.9 | -1.5
O=C(CCN1CCc2ccccc2C1)Nc1cccc(F)c1 | nt | 3.3 | -4.4 | -27.4 | 60.1*
CC(C)(C)c1ccc(C(=O)NC(=S)NNC(=O)c2cccs2)cc1 | -13.0 | 51.0* | -1.7 | -11.5 | 56.4*
COc1cc(CC(NC(C)=O)C(=O)NC2CCN(C(=O)C3CC3)CC2)cc(OC)c1 (stereo unspecified) | 6.7 | 0.1 | -5.2 | -11.0 | 32.5*
Cc1ccc(COc2coc(CN3CCN(C(=O)c4ccco4)CC3)cc2=O)cc1 | 9.0 | 24.1 | 2.9 | -12.1 | -4.6
CN(C(=O)N1CCN(c2ccccn2)CC1)c1ccccc1 | -11.7 | 0.2 | 1.1 | 7.9 | 38.5*
CC(=O)NCCn1c(SCc2ccc(C)cc2)nc2ccccc2c1=O | -1.5 | -0.2 | -1.7 | 6.8 | -3.9
Cc1ccc(CC(=O)O/N=C(\N)Cc2ccc([N+](=O)[O-])cc2)cc1 | -5.9 | -1.1 | 6.7 | 11.8 | -16.0
CN(C)CCOCCOc1ccccc1-c1ccccc1 | 28.7 | 1.2 | 1.2 | -21.4 | -16.1
Oc1ccc(N=Cc2ccc(O)c(O)c2)cc1 | 12.8 | 0.1 | ? | 82.6* | -18.8
COc1ccc(C)cc1NC(=O)c1cc(S(=O)(=O)N2CCCCC2)c[nH]1 | 1.8 | 0.0 | nt | nt | nt
CC(C)(C)NC(=O)C1CC(=O)OC1(C)C (stereo unspecified) | 32.5* | 0.0 | -1.2 | 7.5 | -5.4
COc1cc(OC)cc(C(=O)NCC2CCCN(Cc3ccc(SC)cc3)C2)c1 (stereo unspecified) | -21.5 | -0.9 | -9.8 | -29.3 | 51.3*
O=C(Oc1cccc(C(=S)N2CCOCC2)c1)c1cc([N+](=O)[O-])cc([N+](=O)[O-])c1 | -0.6 | 0.5 | 40.7* | 24.8 | 3.3
CC1(C(=O)Nc2cccc(C(F)(F)F)c2)Cc2c(-c3ccc4c(c3)OCO4)ccnc2O1 (stereo unspecified) | nt | nt | -2.1 | 3.5 | nt
O=C(NCc1ccccc1)c1ccc(-c2ccccc2F)o1 | 32.0* | -2.1 | -2.6 | -17.0 | 24.0
CCN1CCN(CCC(=O)Nc2ccccc2OC)CC1 | 0.6 | -0.8 | -2.3 | -16.0 | -5.4
Nc1ccccc1Nc1cc(-c2cccc(Cl)c2)nn1-c1ccccc1 | 6.4 | 0.9 | ? | 67.6* | -4.8
COc1ccc(S(=O)(=O)N(C)CC(=O)NCc2ccco2)cc1OC | -20.2 | 0.3 | -2.1 | -3.6 | 33.7*
COc1cc(/C=C(\C#N)c2nc3ccccc3[nH]2)cc(OC)c1O | -2.2 | 35.6* | 12.4 | 4.9 | 9.0
COc1cccc(-c2cc(=O)c3cc(NC(C)=O)ccc3[nH]2)c1 | 0.2 | 0.9 | -1.5 | -18.9 | 33.8*
COc1ccc(N(CC(=O)Nc2cccnc2)S(=O)(=O)c2ccc(C)cc2)cc1Cl | nt | 4.8 | -1.1 | -19.5 | 4.2
Cc1cc(-n2c(C)cc(C(=O)COc3ccc(F)c(F)c3)c2C)no1 | -15.3 | 0.1 | 9.3 | 0.1 | 30.0*
O=C(O)c1cc(N/N=C/C=C/c2ccccc2[N+](=O)[O-])ccc1Cl | 11.2 | -1.9 | -3.0 | -8.6 | -1.7
CCCCN1C(=O)c2ccc(C(=O)OCC(=O)N3CCN(c4ccccc4)CC3)cc2C1=O | 9.9 | 0.7 | -2.3 | -0.9 | -36.2
